For test [1], the target named is T1, Muscle, skeletal receptor tyrosine-protein kinase (Homo sapiens) (UniProt O15146).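 Note: reported value is the mean percent inhibition of MuSK kinase.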
T1 sequence (whole entry): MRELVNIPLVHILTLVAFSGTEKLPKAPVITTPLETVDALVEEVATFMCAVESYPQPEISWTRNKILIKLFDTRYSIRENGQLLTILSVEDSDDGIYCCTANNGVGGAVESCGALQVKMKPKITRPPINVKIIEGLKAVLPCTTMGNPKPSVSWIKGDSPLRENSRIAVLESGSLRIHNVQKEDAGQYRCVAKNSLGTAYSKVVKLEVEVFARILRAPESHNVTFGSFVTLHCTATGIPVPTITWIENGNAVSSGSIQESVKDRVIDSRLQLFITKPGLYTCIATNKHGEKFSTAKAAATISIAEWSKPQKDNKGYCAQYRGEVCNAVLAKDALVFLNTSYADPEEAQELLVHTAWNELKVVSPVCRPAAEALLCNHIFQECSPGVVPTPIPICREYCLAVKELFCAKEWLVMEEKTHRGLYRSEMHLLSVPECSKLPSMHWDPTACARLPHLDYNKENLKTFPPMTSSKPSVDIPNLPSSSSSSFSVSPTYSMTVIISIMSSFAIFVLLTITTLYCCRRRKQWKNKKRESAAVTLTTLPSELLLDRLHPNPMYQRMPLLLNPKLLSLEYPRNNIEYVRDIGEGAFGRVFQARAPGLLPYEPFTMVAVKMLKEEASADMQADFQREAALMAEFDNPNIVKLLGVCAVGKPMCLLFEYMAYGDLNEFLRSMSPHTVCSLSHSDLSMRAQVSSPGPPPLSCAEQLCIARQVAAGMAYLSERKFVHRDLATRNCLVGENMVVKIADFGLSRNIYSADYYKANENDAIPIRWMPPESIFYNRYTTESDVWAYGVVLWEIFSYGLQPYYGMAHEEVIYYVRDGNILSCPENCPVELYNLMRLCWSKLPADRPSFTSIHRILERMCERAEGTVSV
Particulars: at 1 µM.

In test [2] the target is Platelet-derived growth factor receptor alpha (Homo sapiens) (UniProt P16234). As to conditions: at 0.1 µM.
Test [3] shares this target. Particulars: at 1 µM.
In test [4] the test system is Platelet-derived growth factor receptor alpha (Homo sapiens), P16234 [D842V]. Particulars: at 0.1 µM.
Test [5] has the same test system. As to conditions: at 1 µM.
The test system of test [6] is Platelet-derived growth factor receptor alpha (Homo sapiens), P16234 [T674I]. As to conditions: at 0.1 µM.
Test [7] shares this test system. Particulars: at 1 µM.
In test [8] the test system is Platelet-derived growth factor receptor alpha (Homo sapiens), P16234 [V561D]. Particulars: at 0.1 µM.
The test system is the same in test [9]. As to conditions: at 1 µM.
In test [10] the target is Platelet-derived growth factor receptor beta (Homo sapiens) (UniProt P09619). Particulars: at 0.1 µM.
Test [11] shares this target. Particulars: at 1 µM.
Test [12] concerns the target Tyrosine-protein kinase FRK (Homo sapiens) (UniProt P42685). Particulars: at 0.1 µM.
Test [13] shares this target. Particulars: at 1 µM.
The target in test [14] is Protein-tyrosine kinase 2-beta (Homo sapiens) (UniProt Q14289). As to conditions: at 0.1 µM.
Test [15] has the same target. Particulars: at 1 µM.
In test [16] the target is Proto-oncogene tyrosine-protein kinase receptor Ret (Homo sapiens) (UniProt P07949). Particulars: at 0.1 µM.
For test [17] the target is unchanged. As to conditions: at 1 µM.
Test [18] relates to Proto-oncogene tyrosine-protein kinase receptor Ret (Homo sapiens), P07949 [V804L]. Particulars: at 0.1 µM.
The test system is the same in test [19]. As to conditions: at 1 µM.
Test [20] has as its system Proto-oncogene tyrosine-protein kinase receptor Ret (Homo sapiens), P07949 [Y791F]. Particulars: at 0.1 µM.

Chain of Platelet-derived growth factor receptor beta (Homo sapiens) (P09619 whole entry): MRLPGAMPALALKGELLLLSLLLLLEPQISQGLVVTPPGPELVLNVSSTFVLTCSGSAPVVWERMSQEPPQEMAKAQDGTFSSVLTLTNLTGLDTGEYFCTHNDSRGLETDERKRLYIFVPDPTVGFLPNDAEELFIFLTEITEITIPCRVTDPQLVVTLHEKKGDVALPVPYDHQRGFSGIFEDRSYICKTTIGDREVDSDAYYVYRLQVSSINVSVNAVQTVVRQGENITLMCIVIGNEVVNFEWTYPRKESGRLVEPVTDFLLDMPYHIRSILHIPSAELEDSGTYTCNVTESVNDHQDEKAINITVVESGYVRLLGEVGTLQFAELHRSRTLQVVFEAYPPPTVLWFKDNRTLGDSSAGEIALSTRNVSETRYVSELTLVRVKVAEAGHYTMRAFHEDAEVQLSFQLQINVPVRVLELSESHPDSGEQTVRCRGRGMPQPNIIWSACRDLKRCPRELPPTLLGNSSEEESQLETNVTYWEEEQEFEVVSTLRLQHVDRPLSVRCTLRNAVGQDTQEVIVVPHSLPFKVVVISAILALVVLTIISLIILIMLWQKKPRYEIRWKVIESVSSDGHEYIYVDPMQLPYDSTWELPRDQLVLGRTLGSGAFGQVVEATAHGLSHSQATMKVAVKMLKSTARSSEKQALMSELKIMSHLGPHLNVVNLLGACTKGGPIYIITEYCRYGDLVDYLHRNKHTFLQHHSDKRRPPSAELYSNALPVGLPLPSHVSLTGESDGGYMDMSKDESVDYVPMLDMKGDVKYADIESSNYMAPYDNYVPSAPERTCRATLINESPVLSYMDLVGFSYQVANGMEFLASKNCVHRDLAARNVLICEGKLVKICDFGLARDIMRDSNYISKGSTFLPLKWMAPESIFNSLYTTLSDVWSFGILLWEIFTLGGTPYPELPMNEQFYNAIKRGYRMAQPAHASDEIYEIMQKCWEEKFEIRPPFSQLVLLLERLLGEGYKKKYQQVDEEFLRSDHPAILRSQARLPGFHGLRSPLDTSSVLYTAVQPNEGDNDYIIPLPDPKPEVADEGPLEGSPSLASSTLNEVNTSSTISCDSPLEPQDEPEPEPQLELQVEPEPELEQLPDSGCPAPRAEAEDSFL
Chain of Platelet-derived growth factor receptor alpha (Homo sapiens) (P16234 whole entry): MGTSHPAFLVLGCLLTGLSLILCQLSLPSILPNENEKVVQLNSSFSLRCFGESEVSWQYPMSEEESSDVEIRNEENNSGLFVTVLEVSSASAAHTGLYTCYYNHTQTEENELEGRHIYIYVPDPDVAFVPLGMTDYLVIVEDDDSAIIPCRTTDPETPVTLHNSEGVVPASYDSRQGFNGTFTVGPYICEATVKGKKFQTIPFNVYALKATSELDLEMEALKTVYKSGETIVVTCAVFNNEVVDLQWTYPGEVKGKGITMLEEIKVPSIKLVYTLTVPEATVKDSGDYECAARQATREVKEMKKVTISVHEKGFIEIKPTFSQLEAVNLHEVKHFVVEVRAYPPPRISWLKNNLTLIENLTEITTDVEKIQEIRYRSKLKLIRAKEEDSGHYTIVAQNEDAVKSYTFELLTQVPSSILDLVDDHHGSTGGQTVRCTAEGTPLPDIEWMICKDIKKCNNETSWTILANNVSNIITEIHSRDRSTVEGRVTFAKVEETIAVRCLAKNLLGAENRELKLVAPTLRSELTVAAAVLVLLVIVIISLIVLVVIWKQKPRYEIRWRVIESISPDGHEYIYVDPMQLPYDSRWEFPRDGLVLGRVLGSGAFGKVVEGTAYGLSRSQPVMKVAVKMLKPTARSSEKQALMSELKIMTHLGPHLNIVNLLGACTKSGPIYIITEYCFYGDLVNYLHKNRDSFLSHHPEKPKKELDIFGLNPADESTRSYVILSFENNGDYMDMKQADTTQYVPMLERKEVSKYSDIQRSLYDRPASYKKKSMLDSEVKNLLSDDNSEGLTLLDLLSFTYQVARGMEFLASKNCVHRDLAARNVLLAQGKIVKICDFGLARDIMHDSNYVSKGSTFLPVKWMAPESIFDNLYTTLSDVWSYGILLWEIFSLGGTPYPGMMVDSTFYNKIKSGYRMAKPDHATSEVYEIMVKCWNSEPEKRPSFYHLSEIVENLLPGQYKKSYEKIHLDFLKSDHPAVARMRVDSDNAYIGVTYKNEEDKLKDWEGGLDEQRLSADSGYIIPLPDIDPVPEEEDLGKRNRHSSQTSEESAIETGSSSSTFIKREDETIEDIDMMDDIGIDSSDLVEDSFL
Chain of Platelet-derived growth factor receptor alpha (Homo sapiens), P16234 [T674I] (P16234 whole entry T674I): as the sequence (P16234 whole entry) above, with T674I counted along it
Chain of Proto-oncogene tyrosine-protein kinase receptor Ret (Homo sapiens) (P07949 whole entry): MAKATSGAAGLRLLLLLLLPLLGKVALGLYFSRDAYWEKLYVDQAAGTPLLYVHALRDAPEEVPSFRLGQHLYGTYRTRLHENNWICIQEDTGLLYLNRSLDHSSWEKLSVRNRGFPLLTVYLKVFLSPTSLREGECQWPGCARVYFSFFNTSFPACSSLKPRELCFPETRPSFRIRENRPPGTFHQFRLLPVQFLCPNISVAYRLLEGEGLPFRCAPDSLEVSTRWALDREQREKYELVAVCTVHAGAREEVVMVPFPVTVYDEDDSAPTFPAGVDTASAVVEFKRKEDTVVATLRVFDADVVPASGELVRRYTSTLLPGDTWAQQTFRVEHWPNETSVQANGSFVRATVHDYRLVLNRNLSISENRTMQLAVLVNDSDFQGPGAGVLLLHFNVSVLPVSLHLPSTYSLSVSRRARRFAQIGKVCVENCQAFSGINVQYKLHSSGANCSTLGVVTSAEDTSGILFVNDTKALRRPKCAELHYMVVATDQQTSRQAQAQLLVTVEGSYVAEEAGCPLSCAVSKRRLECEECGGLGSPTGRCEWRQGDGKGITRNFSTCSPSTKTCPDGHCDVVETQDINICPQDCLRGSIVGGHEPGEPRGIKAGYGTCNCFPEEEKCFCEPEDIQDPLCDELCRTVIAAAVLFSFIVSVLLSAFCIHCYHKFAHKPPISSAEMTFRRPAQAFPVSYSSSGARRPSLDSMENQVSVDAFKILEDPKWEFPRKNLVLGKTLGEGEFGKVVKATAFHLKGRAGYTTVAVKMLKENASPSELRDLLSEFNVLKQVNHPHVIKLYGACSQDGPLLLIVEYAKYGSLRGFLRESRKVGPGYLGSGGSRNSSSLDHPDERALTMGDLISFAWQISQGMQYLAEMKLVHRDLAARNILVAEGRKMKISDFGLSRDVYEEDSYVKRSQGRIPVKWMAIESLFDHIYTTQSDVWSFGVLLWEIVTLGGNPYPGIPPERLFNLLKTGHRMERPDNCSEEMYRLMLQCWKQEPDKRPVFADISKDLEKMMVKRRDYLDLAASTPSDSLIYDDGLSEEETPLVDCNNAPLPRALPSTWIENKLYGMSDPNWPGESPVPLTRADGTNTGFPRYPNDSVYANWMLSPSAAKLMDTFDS
Chain of Tyrosine-protein kinase FRK (Homo sapiens) (P42685 whole entry): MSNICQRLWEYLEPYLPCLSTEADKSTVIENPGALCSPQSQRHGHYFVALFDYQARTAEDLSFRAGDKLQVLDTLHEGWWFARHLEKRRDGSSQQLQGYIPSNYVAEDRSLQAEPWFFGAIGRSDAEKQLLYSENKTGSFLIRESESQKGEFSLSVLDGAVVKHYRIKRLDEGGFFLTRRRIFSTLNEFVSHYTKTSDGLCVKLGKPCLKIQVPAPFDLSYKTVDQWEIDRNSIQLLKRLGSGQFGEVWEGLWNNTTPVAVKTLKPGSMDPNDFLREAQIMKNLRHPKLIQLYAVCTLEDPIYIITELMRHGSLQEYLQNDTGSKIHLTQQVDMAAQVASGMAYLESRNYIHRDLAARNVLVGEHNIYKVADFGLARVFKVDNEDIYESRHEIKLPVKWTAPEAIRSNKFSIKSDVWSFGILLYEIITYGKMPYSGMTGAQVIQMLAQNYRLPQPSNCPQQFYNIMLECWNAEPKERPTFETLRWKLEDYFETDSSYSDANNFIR

As to `O=C(O[C@H]1CN[C@H](C#Cc2cc3ncnc(Nc4ccc(OCc5cccc(F)c5)c(Cl)c4)c3s2)C1)N1CCOCC1`, the inhibition (usually the drop in the measured response relative to a control, in per cent) in test [1] was determined as 2.35%; in [2], 7.9%; in test [3] it was 14.3%; in test [4], 2.95%; in [5], 4.82%; in test [6], 8.66%. Further, the inhibition in test [7] was 9.57%; in [8] it was 8.32%; in [9], 3.92%; in [10] it was 1.59%; in test [11], 5.35%; in test [12], 3.74%. The inhibition amounted to 2.3% in test [13]; 12.3% in test [14]; 16.8% in test [15]; 2% in test [16]; 10.6% in test [17]; 2.92% in test [18]. Moreover, the results for the inhibition in [19] and in test [20] were 6.95% and 4.36%, respectively.
In the case of `CNC(=O)c1ncccc1Nc1nc(Nc2cc3c(cc2OC)CCCN3C(=O)CN(C)C)nc2[nH]ccc12`, the inhibition in test [1] was determined as 16.7%; in [2] it was 10.7%; in [3], 20.6%; in test [4] it was 3.17%; in test [5], 7.19%; in test [6], 5.75%. Further, the inhibition in test [7] turned out to be 6.87%; in test [8] it was 3.32%; in test [9], 9.94%; in [10], 7.26%; in test [11], 27.1%; in [12], 2.49%. Besides, the inhibition in test [13] came out at 2.98%; in [14] it was 37.8%; in test [15], 95.7%; in test [16], 7.39%; in [17] it was 9.1%; in test [18], 7.91%. For the same molecule, the inhibition stood at 20.4% in [19] and 7.98% in test [20].
For `c1ccc(-c2n[nH]cc2-c2ccnc(-c3ccc(OCCn4ccnc4)cc3)c2)nc1`, the inhibition was found to be 4.35% in [1]; 14.2% in test [2]; 64.6% in test [3]; 23.5% in test [4]; 76.1% in [5]; 6.06% in test [6]. The inhibition in test [7] stood at 6.32%; in test [8] it was 17.8%; in test [9] it was 57%; in test [10], 15.3%; in test [11], 65.6%; in test [12] it was 1.69%. Further, the inhibition in test [13] worked out at 2.79%; in [14] it was 2.99%; in [15], 3.76%; in test [16], 2%; in test [17], 9.49%; in test [18] it was 2.75%. Moreover, the inhibition amounted to 13.2% in test [19] and 2.44% in test [20].
On to `COc1cc2c(cc1Nc1nc(Nc3cccc(F)c3C(N)=O)c3cc[nH]c3n1)N(C(=O)CN1CCN(C(C)C)CC1)CC2`, for which the inhibition was 8.69% in test [1]; -1.51% in test [2]; 15.2% in [3]; -0.49% in [4]; 1.55% in test [5]; 2.01% in test [6]. The inhibition in [7] was 2.59%; in [8], -0.47%; in test [9], 11.6%; in [10], 1.46%; in test [11] it was 5.17%; in [12], 0.37%. Further, the inhibition was determined as 1.24% in [13]; 57.7% in [14]; 93.4% in test [15]; 1.04% in test [16]; 5.75% in test [17]; 1.85% in test [18]. The inhibition amounted to 7.87% in test [19] and 1.11% in [20].
As for `COc1ccc(-c2nn3ncccc3c2-c2ccnc(Nc3ccc(F)c(F)c3)n2)cc1`, the inhibition in test [1] turned out to be 3.15%; in test [2], 14.7%; in [3], 17.7%; in test [5] it was 8.96%; in test [6], 10.3%; in [7], 11.2%. For the same molecule, the inhibition in test [8] came out at 7.34%; in test [9], 11.3%; in [10], 9.04%; in [11], 15.3%; in [12], 0.7%; in test [13], 2.26%. Moreover, the inhibition came to 6.54% in test [14]; 17.9% in [15]; 4.85% in test [16]; 18.1% in test [17]; 16.2% in test [18]; 15.8% in test [19]. Also, the inhibition in test [20] was 9.34%.
Take `NS(=O)(=O)c1ccc(N/N=C2\C(=O)Nc3ccc(C(=O)NCc4ccncc4)cc32)cc1`: the inhibition was 21.9% in [1]; 23.6% in test [2]; 69.4% in [3]; 18.8% in test [4]; 71.5% in [5]; 3.72% in test [6]. In addition, the inhibition was found to be 16.9% in test [7]; 15.6% in [8]; 61.3% in test [9]; 45.6% in test [10]; 85.3% in test [11]; 1.15% in test [12]. The inhibition came out at 0.41% in [13]; 3.79% in test [14]; 8.61% in test [15]; 11.1% in [16]; 49.3% in [17]; 31.4% in test [18]. The inhibition in test [19] stood at 75.2%; in [20] it was 10.6%.
For the molecule `CCN1CCC(C(=O)Nc2n[nH]c3nnc(-c4cccc(F)c4F)cc23)CC1`, the inhibition is 4.59% in test [1]; 0.87% in test [2]; 3.69% in test [3]; 1.64% in test [4]; 2.59% in [5]; 2.94% in [6]. Also, the inhibition in [7] was 7.18%; in test [8], -0.48%; in [9] it was 0.89%; in test [10] it was 3.08%; in test [11], 4.95%; in [12], 0.31%. In addition, the inhibition in test [13] was 1.25%; in test [14], -2.3%; in [15], 1.39%; in [16], 2.54%; in test [17] it was -1.84%; in test [18] it was 4.84%. Also, the inhibition in [19] came to 8.91%; in test [20] it was 3.29%.

Values taken from ChEMBL document CHEMBL1961873, “Compounds: GSK PKIS; Assays: Nanosyn kinase panel” (2012).
